Screens (PubChem)
PostGolgi yeast: growth inhibition of a yeast mutant, post-Golgi transport screen. post-Golgi transport phenotypic cell assay. inhibition, % at 10 µM. actives 0.9% (n = 98,000). AID 739;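 note: yeast cells grown in 1536-well plates; yeast grown about 18 h at 30C before absorbance read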
CYP2C9 activ: CYP2C9 (human) activation | activation factor at 5 µM | recombinant CYP2C9, luciferin-H conversion, luminescence; stronger effect = higher value; factor 1 = untreated enzyme, 0 = blocked | P11712 | actives 1.4% (n = 96,000);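 active = activation factor of 2 or more for CYP2C9 at a 5 µM dose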;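 note: 0 = sulfaphenazole-blocked wells and 1 = vehicle-only wells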
PostGolgi ctrl: yeast control strain growth, post-Golgi counter-screen. actives 5% (n = 98,000). inhibition, % at 10 µM. efflux-deficient yeast background strain, growth absorbance A615, 16 h. AID 738
CYP2C19 activ: cytochrome P450 2C19 (human) activation | 96,000 tested, under 10 active | AID 1025 | P33261 | recombinant CYP2C19, luciferin-H EGE luminescence; stronger effect = higher value; 0 = fully inhibited enzyme, 1 = untreated enzyme | activation factor at 5 µM;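 active = activation factor of at least 2 at 5 µM in the primary screen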;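 note: 0 = wells with 2.5 mM tranylcypromine and 1 = vehicle-only wells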
Target sequence (P33261 whole entry, looked up): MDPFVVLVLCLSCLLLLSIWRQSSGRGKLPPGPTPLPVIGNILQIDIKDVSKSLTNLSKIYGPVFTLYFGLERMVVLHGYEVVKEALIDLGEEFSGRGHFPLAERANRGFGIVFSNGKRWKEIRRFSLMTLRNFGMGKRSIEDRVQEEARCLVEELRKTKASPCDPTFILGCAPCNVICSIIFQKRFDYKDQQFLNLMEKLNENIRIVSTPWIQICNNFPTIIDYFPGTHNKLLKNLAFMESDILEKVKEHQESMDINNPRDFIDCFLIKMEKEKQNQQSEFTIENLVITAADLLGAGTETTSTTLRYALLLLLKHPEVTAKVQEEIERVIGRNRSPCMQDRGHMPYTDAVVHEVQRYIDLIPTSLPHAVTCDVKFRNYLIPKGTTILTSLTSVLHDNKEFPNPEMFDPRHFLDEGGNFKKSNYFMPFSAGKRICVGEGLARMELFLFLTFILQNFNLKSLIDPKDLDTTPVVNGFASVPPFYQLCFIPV
CYP2C19 inhib: human CYP2C19 inhibition | P33261 | CYP2C19 Supersomes, luciferin-H EGE luminescence, 30 min | inhibition, % at 5 µM | actives 21% (n = 96,000);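 active = CYP2C19 inhibition above a set limit at 5 µM in the primary screen, cut at about 50% in these data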;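 note: plate controls were negative control wells for no effect and 2.5 mM tranylcypromine positive control for full effect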
CYP2C9 inh: human CYP2C9 inhibition; CYP2C9 Supersomes, luciferin-H conversion, luminescence; P11712; actives 20% (n = 96,000); inhibition, % at 5 µM;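 active = blocking of liver enzyme CYP2C9 beyond about 50% at 5 µM, limit read from the data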
* hit, by the source's call. Shown are actives, neighbours in structure and some others; about 32% of the full set was active somewhere. Cut-off read from the data, not from the text of the source, unless noted: active = inhibition above about 30%; inactive = the rest.

Results for O=C1CC(N2CCC(Cc3ccccc3)CC2)C(=O)N1CCc1ccccc1 (stereo not given) ?
PostGolgi yeast: -3; CYP2C9 activ: 0.8; PostGolgi ctrl: 23; CYP2C19 activ: 0.7; CYP2C19 inhib: 26; CYP2C9 inh: 16

Results for N#CCSc1nnc2sc3ccccc3n12 ?
PostGolgi yeast: -6; CYP2C9 activ: 1.5; PostGolgi ctrl: 5; CYP2C19 activ: 1; CYP2C19 inhib: 4; CYP2C9 inh: -53

What do the screens show for `Cc1nc(NCc2ccco2)c2c(C)c(C)sc2n1`?
PostGolgi yeast: -5; CYP2C9 activ: 0.2; PostGolgi ctrl: 11; CYP2C19 activ: 0.2; CYP2C19 inhib: 77*; CYP2C9 inh: 82*

What do the screens show for `COc1cc(S(=O)(=O)N2CCOCC2)ccc1F`?
PostGolgi yeast: 5; CYP2C9 activ: 1.6; PostGolgi ctrl: -2; CYP2C19 activ: 0.7; CYP2C19 inhib: 33; CYP2C9 inh: -63

Results for Cc1ccc(CSc2nnc(-c3ccco3)o2)cc1 ?
PostGolgi yeast: 4; CYP2C9 activ: 0.4; PostGolgi ctrl: -2; CYP2C19 activ: 0.5; CYP2C19 inhib: 48; CYP2C9 inh: 63*

Results for Cc1ccc(CNC(=O)C2CCCCC2C(=O)O)cc1 (stereo not given) ?
PostGolgi yeast: -11; CYP2C9 activ: 0.9; PostGolgi ctrl: 0; CYP2C19 activ: 1; CYP2C19 inhib: 4; CYP2C9 inh: 8

How did Cc1nc(N2CCN(Cc3ccccc3)CC2)nc2c1C(=O)CC(C)C2 (stereo not given) do in these assays?
PostGolgi yeast: 0; CYP2C9 activ: 0.2; PostGolgi ctrl: -10; CYP2C19 activ: 0.4; CYP2C19 inhib: 61*; CYP2C9 inh: 77*

What do the screens show for `CCn1c(CC(=O)Nc2ccccc2)nnc1SCC(=O)Nc1ccccc1C(=O)OC`?
PostGolgi yeast: -2; CYP2C9 activ: 1; PostGolgi ctrl: 3; CYP2C19 activ: 1; CYP2C19 inhib: 1; CYP2C9 inh: 3

What do the screens show for `O=C(O)c1c(F)c(F)cc2ccccc12`?
PostGolgi yeast: 2; PostGolgi ctrl: 4

What do the screens show for `COc1ccccc1CNC(=O)C1CCN(S(=O)(=O)N2CCCCC2)CC1`?
PostGolgi yeast: 14; CYP2C9 activ: 2.2*; PostGolgi ctrl: 4; CYP2C19 activ: 0.8; CYP2C19 inhib: 19; CYP2C9 inh: -116

Results for COc1ccc(-c2nc3c(c(=O)[nH]c(=O)n3Cc3ccccc3)n2Cc2ccccc2)cc1 ?
PostGolgi yeast: -1; CYP2C9 activ: 0.6; PostGolgi ctrl: 35*; CYP2C19 activ: 0.8; CYP2C19 inhib: 21; CYP2C9 inh: 42

What do the screens show for `CCN(Cc1ccccc1)C(c1ccncc1)c1nnnn1C(C)(C)C` (stereo not given)?
PostGolgi yeast: 14; PostGolgi ctrl: 40*

What do the screens show for `Cn1c(=O)n(C)c2cc(C(=O)c3ccccc3)ccc21`?
PostGolgi yeast: -3; CYP2C9 activ: 1; PostGolgi ctrl: -3; CYP2C19 activ: 0.9; CYP2C19 inhib: 8; CYP2C9 inh: 2

Results for O=S(=O)(CCSc1nc2ccccc2o1)Cc1ccccc1 ?
PostGolgi yeast: 0; CYP2C9 activ: 1.2; PostGolgi ctrl: 2; CYP2C19 activ: 0.8; CYP2C19 inhib: 21; CYP2C9 inh: -21

What do the screens show for `CCCCCSc1nnc(-c2cc(Br)ccc2N)c(=O)[nH]1`?
PostGolgi yeast: 1; CYP2C9 activ: 0.4; PostGolgi ctrl: 11; CYP2C19 activ: 0.9; CYP2C19 inhib: 11; CYP2C9 inh: 60*

How did CCCN1CCN(CCCNC(=O)C2CCCN(c3nnc(-n4cccc4)s3)C2)CC1 (stereo not given) do in these assays?
PostGolgi yeast: -8; CYP2C9 activ: 1; PostGolgi ctrl: 0; CYP2C19 activ: 1.2; CYP2C19 inhib: -18; CYP2C9 inh: -2

What do the screens show for `CCOC(=O)Nc1ccc2c(c1)N(C(=O)CCN1CCN3CCCC3C1)c1ccccc1CC2` (stereo not given)?
PostGolgi yeast: -11; CYP2C9 activ: 1; PostGolgi ctrl: 6; CYP2C19 activ: 1; CYP2C19 inhib: -2; CYP2C9 inh: 3

How did Cc1cc(NC(=O)CCC(=O)N(Cc2cccs2)C(C(=O)NC2CCCC2)c2cccnc2)no1 (stereo not given) do in these assays?
PostGolgi yeast: 1; CYP2C9 activ: 0.7; PostGolgi ctrl: 1; CYP2C19 activ: 0.6; CYP2C19 inhib: 40; CYP2C9 inh: 32

What do the screens show for `CC12C=CC3(CN(Cc4ccccc4)C(=O)C3C1C(=O)NC1CC1)O2` (stereo not given)?
PostGolgi yeast: -8; CYP2C9 activ: 1; PostGolgi ctrl: -6; CYP2C19 activ: 0.9; CYP2C19 inhib: 11; CYP2C9 inh: 2

What do the screens show for `CCOc1ccc(C(=O)CCNC(Cc2cnc[nH]2)C(=O)O)cc1` (stereo not given)?
PostGolgi yeast: 5; PostGolgi ctrl: 18

How did c1ccc2[nH]c(SCc3ccc(-c4nnco4)cc3)nc2c1 do in these assays?
PostGolgi yeast: -1; CYP2C9 activ: 0.1; PostGolgi ctrl: -8; CYP2C19 activ: 0; CYP2C19 inhib: 99*; CYP2C9 inh: 95*

Results for COC(=O)c1ccc(S(=O)(=O)N(Cc2cc3cc4c(cc3[nH]c2=O)OCO4)C2CCCCC2)cc1 ?
CYP2C9 activ: 1; CYP2C19 activ: 1; CYP2C19 inhib: -2; CYP2C9 inh: 1

How did CCCOc1c(OC)cccc1C1CC(=O)Nc2cc3c(cc21)OCO3 (stereo not given) do in these assays?
PostGolgi yeast: 1; CYP2C9 activ: 0.5; PostGolgi ctrl: 11; CYP2C19 activ: 0; CYP2C19 inhib: 96*; CYP2C9 inh: 52*

How did O=C1Oc2ccccc2C2(O)C3CCCCCC3C12 (stereo not given) do in these assays?
PostGolgi yeast: -1; CYP2C9 activ: 0.8; PostGolgi ctrl: 13; CYP2C19 activ: 0.1; CYP2C19 inhib: 95*; CYP2C9 inh: 20

Results for CCC1(C)Cc2c(sc3c2c(=O)n(C)c2nnc(SCCc4ccccc4)n32)CO1 (stereo not given) ?
PostGolgi yeast: 2; CYP2C9 activ: 1.1; PostGolgi ctrl: 12; CYP2C19 activ: 1.1; CYP2C19 inhib: -5; CYP2C9 inh: -6

How did CC1CCc2c(sc3ncnc(NCCCOC(C)C)c23)C1 (stereo not given) do in these assays?
PostGolgi yeast: 2; CYP2C9 activ: 0.1; PostGolgi ctrl: 32*; CYP2C19 activ: 0; CYP2C19 inhib: 98*; CYP2C9 inh: 89*

How did NCCc1nnc(SCc2c(F)cccc2Cl)o1 do in these assays?
PostGolgi yeast: -3; CYP2C9 activ: 0.5; PostGolgi ctrl: -1; CYP2C19 activ: 0.4; CYP2C19 inhib: 62*; CYP2C9 inh: 53*
